Data: PubChem BioAssay (EPA / NIEHS)
Values joined by “and” are separate entries in the source; they are usually repeats but may differ in a detail not shown here. Equal entries are not always repeated. A structure can be active in one record and inactive in another. Active and inactive are the calls of the source. The calls were made as follows: active = hit-call score of the fitted dose curve at least 0.9, where 1 is the maximum; inactive = score below 0.9.

Assay: ATG_E_Box_CIS: Attagene CIS-FACTORIAL HepG2 Assay for human Enhancer Box (E-box) (AID 2282936)
Conditions: HepG2 E-box cis-reporter transcription, actives raise or lower the signal
Description: ATG_CIS is a cell-based, multiplexed-readout assay that uses HepG2, a human liver cell line, with measurements taken at 24 hours after chemical dosing in a 24-well plate.ATG_E_Box_CIS is one of 52 assay component(s) measured or calculated from the ATG_CIS assay. It is designed to make measurements of mRNA induction, a form of inducible reporter, as detected with fluorescence intensity signals by Reverse transcription polymerase chain reaction (RT-PCR) and Capillary electrophoresis technology.Data from the assay component ATG_E_Box_CIS was analyzed into 1 assay endpoint. This assay endpoint, ATG_E_Box_CIS, was analyzed with bidirectional fitting relative to DMSO as the negative control and baseline of activity. Using a type of inducible reporter, measures of mRNA for gain or loss-of-signal activity can be used to understand the reporter gene at the transcription factor-level as they relate to the gene USF1. Furthermore, this assay endpoint can be referred to as a primary readout, because this assay has produced multiple assay endpoints where this one serves a reporter gene function. To generalize the intended target to other relatable targets, this assay endpoint is annotated to the dna binding intended target family, where the subfamily is basic helix-loop-helix protein.
Human liver HepG2 cells are transiently transfected with multiple reporter transcription units (MRTUs) in 6-well plates using FuGene 6 reagent (Roche; 3 ml FuGene/1 mg DNA). The MRTU constructs are regulated by a cis-regulating element (promoter). […] A major difference between the CIS and TRANS system is that in CIS activities of endogenous TFs are measured, whereas the TRANS assay evaluates changes in activities of exogenous, chimeric NR-Gal4 proteins. […] At the end of 24 hour incubation, total RNA was isolated using TriZol reagent (Invitrogen). The isolated RNA is then reverse-transcribed using oligo(dT) primer and Mo-MLV reverse transcriptase (Invitrogen) with DNAse I (Ambion) treatment for 30 min. The one-tenth of the produced cDNA was amplified by PCR using Taq DNA polymerase (Invitrogen) and two reporter sequence-specific primers. The PCR products were fluorescently labeled by primer extension with 6-arboxyfluorescein (6-FAM) 5'-labeled reporter sequence-specific primer (2 min at 95 C, 20 s at 68 C and 10 min at 72 C) and these products were digested with 5U of HpaI (New England Biolabs) for 2h at 37 C. The fragments were purified using Qiaquick PCR columns (Qiagen), analyzed on an ABI 3130xL genetic analyzer (Applied Biosystems) with peak positions identified by using a set of X-rhodamine (ROX)-labeled MapMarker1000 molecular weight standards (BioVentures). The raw capillary electrophoresis data was processed using Attagraph software (Attagene).

Row | Structure (SMILES) | outcome | AC50
1 | O=C(O)C(F)(F)C(F)(F)C(F)(F)C(F)(F)C(F)(F)C(F)(F)C(F)(F)C(F)(F)C(F)(F)F | inactive | 88.6 µM (active)
2 | Cc1ccc(O)c(C)c1 | inactive | –
3 | Nc1ccc(-c2ccc(N)cc2)cc1 | inactive | –
4 | Cc1ccccc1CO[C@@H]1C[C@@]2(C(C)C)CC[C@]1(C)O2 | inactive | –
5 | CCC(C)(c1ccc(O)cc1)c1ccc(O)cc1 | inactive | 43.5 µM (active)
6 | CC(C)C(=O)OCC(C)(C)C(OC(=O)C(C)C)C(C)C (stereo not given) | inactive | –
7 | CC(C)(c1ccccc1)c1ccc(O)cc1 | inactive | –
8 | O=NN(c1ccccc1)c1ccccc1 | inactive | –
9 | C=CC(N)=O | inactive | –
10 | Clc1ccc(C(Cl)(Cl)Cl)cc1 | inactive | –
11 | O=C(O)C(F)(F)C(F)(F)C(F)(F)C(F)(F)C(F)(F)C(F)(F)C(F)(F)C(F)(F)F | inactive | –
12 | CCSC(=O)N(CC)C1CCCCC1 | inactive | –
13 | CCOCCOC(C)=O | inactive | –
14 | ClC(Cl)=C(c1ccc(Cl)cc1)c1ccc(Cl)cc1 | inactive | 58.3 µM (active) and 24.8 µM (active)
15 | CC1=C2C[C@H]3[C@@H](CC=C4C[C@@H](O)CC[C@@]43C)[C@@H]2CC[C@]12O[C@@H]1C[C@H](C)CN[C@H]1[C@H]2C | inactive | –
16 | NS(=O)(=O)C(F)(F)C(F)(F)C(F)(F)C(F)(F)C(F)(F)C(F)(F)C(F)(F)C(F)(F)F | inactive | 240 µM (active)
17 | O=C(NC(=O)c1cc(F)c(F)cc1Cl)Nc1cc(F)ccc1N1CCC(C(=O)O)CC1 | inactive | –

Row | Structure (SMILES) | outcome | AC50
18 | COc1ccc(O)c(C(C)(C)C)c1 | inactive | –
19 | c1ccc(-c2ccccc2)cc1 | inactive | –
20 | CCOP(=S)(OCC)SCSC(C)(C)C | inactive | 1.86 µM (active)
21 | N#Cc1ccc(N(CC(N)=O)CC(F)(F)F)cc1C(F)(F)F | inactive | –
22 | Oc1c(Cl)c(Cl)c(Cl)c(Cl)c1Cl | inactive | 67.8 µM (active)
23 | CCCCCCCCCC[N+](C)(C)CCCCCCCCCC | – | 40.8 µM (active)
24 | Clc1ccc(Cl)cc1 | inactive | –
25 | O=C(NC(=O)c1c(F)cccc1F)Nc1cc(Cl)c(OC(F)(F)C(F)F)c(Cl)c1 | inactive | –
26 | CCC(C)(CC)c1cc(NC(=O)c2c(OC)cccc2OC)on1 | inactive | –
27 | CCC(C)c1cc([N+](=O)[O-])cc([N+](=O)[O-])c1O (stereo not given) | inactive | –
28 | CO/C=C(/C(=O)OC)c1ccccc1COc1cccc(C(F)(F)F)n1 | inactive | –
29 | CCCCCCOC(=O)c1ccccc1C(=O)OCCCCCC | inactive | –
30 | Cc1cccc(C)c1N | inactive | –
31 | C1CC2OC2CC1C1CO1 (stereo not given) | inactive | –
32 | CCOC(=O)C(O)(c1ccc(Cl)cc1)c1ccc(Cl)cc1 | inactive | –
33 | Cc1cccc([N+](=O)[O-])c1 | inactive | –
34 | Oc1ccc(Cl)cc1Cl | inactive | –
